# Measured values reported in PubChem BioAssay (EPA / NIEHS).
# Inconclusive results are not listed. Where a structure was tested more than once in an assay, its records may differ in their call. Activity calls are given as the source filed them. The calls were made as follows: active = hit-call score of the fitted dose curve at least 0.9, where 1 is the maximum; inconclusive = response in the unintended direction; inactive = score below 0.9.
# Biological target: chicken Estrogen Receptor (ESR1), ESR1 (gene 396099) (UniProt P06212)
# Sequence (P06212 whole entry, looked up): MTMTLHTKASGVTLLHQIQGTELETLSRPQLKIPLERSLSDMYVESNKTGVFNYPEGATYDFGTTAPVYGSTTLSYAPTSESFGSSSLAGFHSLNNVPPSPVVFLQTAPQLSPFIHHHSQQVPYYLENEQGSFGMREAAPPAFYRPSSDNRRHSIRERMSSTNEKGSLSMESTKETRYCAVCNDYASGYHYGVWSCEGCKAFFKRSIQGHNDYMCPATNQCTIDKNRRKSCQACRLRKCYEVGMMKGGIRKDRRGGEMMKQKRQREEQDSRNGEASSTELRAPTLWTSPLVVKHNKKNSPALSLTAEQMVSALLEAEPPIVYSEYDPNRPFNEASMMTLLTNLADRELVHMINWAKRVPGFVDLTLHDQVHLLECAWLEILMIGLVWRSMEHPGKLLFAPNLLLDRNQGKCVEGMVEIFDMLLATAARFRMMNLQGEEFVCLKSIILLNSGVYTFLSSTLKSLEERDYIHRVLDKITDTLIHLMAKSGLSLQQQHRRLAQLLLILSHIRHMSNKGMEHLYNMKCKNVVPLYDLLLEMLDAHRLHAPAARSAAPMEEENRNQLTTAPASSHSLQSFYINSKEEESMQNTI
# Test: ATG_chERa_XSP1: Attagene TRANS-FACTORIAL Multi-Species (XSP1) HepG2 Assay for chicken Estrogen Receptor (ESR1) (AID 2283779)
# In short: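 HepG2 cells transiently transfected with multiplexed GAL4-UAS reporter units expressing chimeric NR-Gal4 proteins; 3 nM 6-alpha-fluorotestosterone present. Reporter mRNA measured 24 h after dosing by RT-PCR, FAM labelling, HpaI digest and capillary electrophoresis; gain of signal versus DMSO.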
Structure (SMILES),AC50,outcome
CCCN(CCC)c1c([N+](=O)[O-])cc(C(F)(F)F)cc1[N+](=O)[O-],27.2 µM (active),
Oc1cc(Cl)ccc1Oc1ccc(Cl)cc1Cl,,inactive
O=S1OCC2C(CO1)C1(Cl)C(Cl)=C(Cl)C2(Cl)C1(Cl)Cl (configuration not stated),,inactive
CC1(C)C(C=C(Cl)Cl)C1C(=O)OC(C#N)c1ccc(F)c(Oc2ccccc2)c1 (configuration not stated),27.5 µM (active),
COP(=S)(OC)Oc1ccc(SC)c(C)c1,25.6 µM (active),
CCOCN(C(=O)CCl)c1c(C)cccc1CC,,inactive
Oc1ccc(Cl)cc1Cc1ccccc1,,inactive
CCCN(CCOc1c(Cl)cc(Cl)cc1Cl)C(=O)n1ccnc1,,inactive

# Biological target: Estrogen receptor (Homo sapiens) (UniProt P03372)
# Sequence (P03372 whole entry, looked up): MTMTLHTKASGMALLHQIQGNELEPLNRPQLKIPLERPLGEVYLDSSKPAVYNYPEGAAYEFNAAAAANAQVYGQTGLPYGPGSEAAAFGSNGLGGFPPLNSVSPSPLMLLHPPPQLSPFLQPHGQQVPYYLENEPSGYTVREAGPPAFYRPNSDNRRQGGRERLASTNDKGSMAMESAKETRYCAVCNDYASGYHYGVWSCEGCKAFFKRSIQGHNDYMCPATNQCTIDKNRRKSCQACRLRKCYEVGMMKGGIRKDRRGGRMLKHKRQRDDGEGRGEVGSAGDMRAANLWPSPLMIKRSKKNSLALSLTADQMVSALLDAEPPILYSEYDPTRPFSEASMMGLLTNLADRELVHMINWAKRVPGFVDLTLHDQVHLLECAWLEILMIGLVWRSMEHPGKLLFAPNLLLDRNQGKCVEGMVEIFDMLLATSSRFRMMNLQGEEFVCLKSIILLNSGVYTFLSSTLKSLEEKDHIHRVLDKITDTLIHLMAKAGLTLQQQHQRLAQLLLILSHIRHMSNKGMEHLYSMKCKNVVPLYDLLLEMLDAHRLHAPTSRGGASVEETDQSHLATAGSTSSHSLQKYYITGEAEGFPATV
# Test: ATG_hERa_XSP1: Attagene TRANS-FACTORIAL Multi-Species (XSP1) HepG2 Assay for human Estrogen Receptor (ESR1) (AID 2283780)
# In short: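 HepG2 cells transiently transfected with GAL4-UAS reporter units and chimeric NR-Gal4 constructs; 24 h after dosing, reporter mRNA quantified by RT-PCR and capillary electrophoresis. Medium contained 3 nM 6-alpha-fluorotestosterone; activity fitted as gain-of-signal versus DMSO.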
Structure (SMILES),outcome,AC50
CCCN(CCC)c1c([N+](=O)[O-])cc(C(F)(F)F)cc1[N+](=O)[O-],inactive,
O=S1OCC2C(CO1)C1(Cl)C(Cl)=C(Cl)C2(Cl)C1(Cl)Cl (configuration not stated),,1.98 µM (active)
CC1(C)C(C=C(Cl)Cl)C1C(=O)OC(C#N)c1ccc(F)c(Oc2ccccc2)c1 (configuration not stated),inactive,
COP(=S)(OC)Oc1ccc(SC)c(C)c1,,26.5 µM (active)
CCOCN(C(=O)CCl)c1c(C)cccc1CC,inactive,

# System: turtle Estrogen Receptor (ESR1), gene 101933533
# Test: ATG_trERa_XSP1: Attagene TRANS-FACTORIAL Multi-Species (XSP1) HepG2 Assay for turtle Estrogen Receptor (ESR1) (AID 2283781)
# In short: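 HepG2 cells transiently transfected with GAL4-UAS reporter units and chimeric NR-Gal4 constructs, dosed for 24 h with 3 nM 6-alpha-fluorotestosterone present. Reporter mRNA was quantified by RT-PCR, fluorescent labelling and capillary electrophoresis, with gain of signal fitted relative to DMSO.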
row,Structure (SMILES),AC50
1,CCCN(CCC)c1c([N+](=O)[O-])cc(C(F)(F)F)cc1[N+](=O)[O-],27.9 µM (active)
2,Oc1cc(Cl)ccc1Oc1ccc(Cl)cc1Cl,5.85 µM (active)
3,O=S1OCC2C(CO1)C1(Cl)C(Cl)=C(Cl)C2(Cl)C1(Cl)Cl (configuration not stated),1.98 µM (active)
4,CC1(C)C(C=C(Cl)Cl)C1C(=O)OC(C#N)c1ccc(F)c(Oc2ccccc2)c1 (configuration not stated),27.5 µM (active)
5,COP(=S)(OC)Oc1ccc(SC)c(C)c1,26.6 µM (active)
6,Oc1ccc(Cl)cc1Cc1ccccc1,2.74 µM (active)

# System: not listed separately
# Test: ACEA_ER_AUC_viability: ACEA Biosciences xCELLigence Real-Time Cell Analysis on Estrogen Receptor Agonism for Viability (AID 2283782);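 also: continuous compound exposure with impedance area under curve over 80 h; hit means loss of impedance signal meaning reduced cell growth or viability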
# In short: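 T-47D human breast cells in phenol red-free RPMI1640 with 10% charcoal-stripped FBS were dosed with an 8-point 1:4 dilution series from 100 uM top final concentration, in duplicate. Impedance-based growth was followed for 80 h; AUC analysed versus DMSO.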
Structure (SMILES),outcome,AC50
CCC(C)Nc1c([N+](=O)[O-])cc(C(C)(C)C)cc1[N+](=O)[O-] (configuration not stated),inactive,
CNC(=O)Oc1cccc(N=CN(C)C)c1,,50.5 µM (active)
Oc1cc(Cl)ccc1Oc1ccc(Cl)cc1Cl,,21.9 µM (active) [middle of 6 runs]
COP(=S)(OC)Oc1ccc([N+](=O)[O-])cc1,inactive,
O=C1c2ccccc2C(=O)N1SC(Cl)(Cl)Cl,inactive,
O=S1OCC2C(CO1)C1(Cl)C(Cl)=C(Cl)C2(Cl)C1(Cl)Cl (configuration not stated),,71.8 µM (active)
O=C(Nc1ccccc1)Nc1cnns1,inactive,
N#CN,inactive,
CC1(C)C(C=C(Cl)Cl)C1C(=O)OC(C#N)c1ccc(F)c(Oc2ccccc2)c1 (configuration not stated),,74.3 µM (active)
O=S(=O)(O)C(F)(F)C(F)(F)C(F)(F)C(F)(F)C(F)(F)C(F)(F)C(F)(F)C(F)(F)F,inactive,80 µM (active)
COc1nn(CSP(=S)(OC)OC)c(=O)s1,inactive,
CC1(c2ccc(Oc3ccccc3)cc2)OC(=O)N(Nc2ccccc2)C1=O (configuration not stated),,45.8 µM (active)
COP(=S)(OC)Oc1ccc(SC)c(C)c1,inactive,
CCOCN(C(=O)CCl)c1c(C)cccc1CC,,79.5 µM (active)
Oc1ccc(Cl)cc1Cc1ccccc1,,18.3 µM (active) [middle of 9 runs]
CN1CSC(=S)N(C)C1,,39.7 µM (active)
CCCN(CCOc1c(Cl)cc(Cl)cc1Cl)C(=O)n1ccnc1,,74.9 µM (active)
